Results on 38 compounds are retold here after PubChem BioAssay (NCI).

About 83,000 compounds went through this panel and 20% of them were active in at least one assay; those are over-represented in the sample as a whole.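 The endpoint reported here, percent growth, reads 100 for growth as untreated, 0 for no net growth and -100 for all cells dead.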 The source made the active and inactive calls. The calls were made as follows: active = growth percent below 10; inactive = the rest.

The subject of the experiment is HOP-92 NSCLC. The experiment is described as follows: NCI-60 one-dose screen, 48 h (100 = growth as untreated, 0 = no growth, -100 = all killed). To be noted: 10 µM unless noted.
Turning to `COc1cc2[nH]c(C(=O)c3cc(OC)c(OC)c(OC)c3)c(N)c2cc1C#CC1CC1`, the growth was 17.2% (inactive).

For `COc1cc2c(cc1OC)C(=O)/C(=C/c1cc(-c3ccc4c(c3)OCO4)n[nH]1)C2`, the growth was -4.09% (active).

With `NS(=O)(=O)c1ccc(CCNC(=O)/C=C/c2ccc(Cl)cc2)cc1`, the growth was 100% (inactive).

As for `C/C(=N/NC(N)=S)C(=O)O`, the growth was 107% (inactive).

`Cc1ccc(-c2ccc(Nc3ccccc3)nn2)cc1S(N)(=O)=O`: the growth is 98.9% (inactive).

Turning to `CCC(c1ccc(OC)cc1)C(CC)c1ccc(O)c(CN2CCCCC2)c1` (stereo not drawn), the growth is 52.2% (inactive).

Turning to `COc1cc(-c2cc(-c3nc4ccc(F)cc4[nH]3)[nH]n2)cc(OC)c1OC`, the growth is 25.8% (inactive).

Turning to `COc1cccc(NC(=O)c2sc3nc4c(cc3c2N)C(=O)CCC4)c1`, the growth was 57.3% (inactive).

Take `NC1(N)C=CC2=C(C=C1)C1(N)C3=C(C=CC(N)(N)C=C3)N2C2(N)C3=C(C=CC(N)(N)C=C3)N1C1=C2C=CC(N)(N)C=C1`: the growth is 70.3% (inactive).

For the compound `COc1ccc(-c2nc3ccccn3c2-c2nc3ccc(Cl)cc3[nH]2)cc1`, the growth is 85% (inactive).

As for `O=c1c(CNc2ccc(S(=O)(=O)Nc3nccs3)cc2)coc2ccccc12`, the growth was 80.1% (inactive).

Take `CN1CCN(c2nc(-c3cccc4ccccc34)nc3sc4c(c23)CCCCCC4)CC1`: the growth is -0.421% (active).

As for `COc1ccc2nc(-c3cc(-c4cc(OC)c(OC)c(OC)c4)n[nH]3)[nH]c2c1`, the growth was 22% (inactive).

Regarding `COc1cccc(-c2nn(-c3ccccc3)cc2-c2ccnc(NCCNS(=O)(=O)c3ccc(Cl)cc3)c2)c1`, the growth is 7.77% (active).

Regarding `O=S(=O)(NCCNc1cc(-c2cn(-c3ccccc3)nc2-c2cccc(O)c2)ccn1)c1ccc(C(F)(F)F)cc1`, the growth is 38.4% (inactive).

For the compound `Cc1cc(C)c(NC(=O)c2sc3nc4c(cc3c2N)CCCC4)c(C)c1`, the growth was 52.3% (inactive).

Turning to `C/C(=N\Nc1cc(C)c2ccccc2n1)c1ccccn1`, the growth is -13.9% (active).

Consider `C=C1C(=O)O[C@H]2[C@H]1CC/C(Cn1cc(-c3ccc(OC)cc3)nn1)=C\CC[C@@]1(C)O[C@@H]21`, for which the growth was -60.1% (active).

Regarding `COC(=O)[C@]12CC[C@@H](C)[C@H](C)[C@@H]1C1=CC[C@@H]3[C@@]4(C)C[C@@H](OC(C)=O)[C@H](OC(C)=O)[C@@](C)(COC(C)=O)[C@@H]4[C@H](O)C[C@@]3(C)[C@]1(C)CC2`, the growth is 31.2% (inactive).

On to `COc1cccc(-c2nn(-c3ccccc3)cc2-c2ccnc(NCCCNS(=O)(=O)c3ccc(Cl)cc3)c2)c1`, for which the growth is 25.1% (inactive).

Turning to `O=c1c(CNc2ccc(S(=O)(=O)Nc3ncccn3)cc2)coc2ccccc12`, the growth was 102% (inactive).

Regarding `COc1ccc(-c2cc(/C=C/C(=O)c3ccc(OC)c(OC)c3)[nH]n2)cc1`, the growth is 66.6% (inactive).

Take `C#Cc1cc2c(N)c(C(=O)c3cc(OC)c(OC)c(OC)c3)[nH]c2cc1OC`: the growth was -4.39% (active).

Regarding `O=S(=O)(NCCNc1cc(-c2cn(-c3ccccc3)nc2-c2cccc(O)c2)ccn1)c1ccc(F)cc1`, the growth is 35.7% (inactive).

In the case of `c1ccc2[nH]c(-c3cc(-c4ccc5c(c4)OCO5)n[nH]3)nc2c1`, the growth was 119% (inactive).

In the case of `COc1cccc(-c2nn(-c3ccccc3)cc2-c2ccnc(NCCCNS(=O)(=O)c3cccc(F)c3)c2)c1`, the growth is 6.39% (active).

For the compound `COc1cc(-c2cc(-c3nc4cc(Cl)c(Cl)cc4[nH]3)[nH]n2)cc(OC)c1OC`, the growth is 61.2% (inactive).

As for `Oc1cc(/C=C/c2nc(N3CCOCC3)c3cc(Cl)c(Cl)cc3n2)cc(O)c1O`, the growth is 102% (inactive).

Consider `Cc1cc(Nc2ccc(F)cc2)nc(N2CCN(c3ccnc4cc(Cl)ccc34)CC2)n1`, for which the growth was -7.85% (active).

For `COc1ccc(/C=C/C(=O)NCC(C)O)cc1` (stereo not drawn), the growth was 101% (inactive).

In the case of `COc1ccc(-c2cc(/C=C/C(=O)c3ccc(N)cc3)[nH]n2)cc1`, the growth was 73.6% (inactive).

As to `CSc1ccc(N(C)c2nc(C)nc3c2CCC3)cc1`, the growth is -17% (active).

In the case of `OCCNc1nc(Nc2ccc(Cl)c(Cl)c2)nc2ccccc12`, the growth was 27.4% (inactive).

Take `COc1cc(-c2cc(-c3nc4ccccc4[nH]3)[nH]n2)cc(OC)c1OC`: the growth is 52.1% (inactive).

Regarding `O=C1CCN2C(=O)Nc3ccccc3C2C1` (stereo not drawn), the growth was 96.7% (inactive).

For the compound `Cc1[c-]onc1C.Cc1[c-]onc1C.[Ag].[Ag].[NH-]S(=O)(=O)c1ccc(N=Nc2cc(N=Nc3ccc(S([NH-])(=O)=O)cc3)c3c(NC(=O)C(Cl)Cl)cccc3c2OC(=O)C(Cl)Cl)cc1`, the growth was 6.01% (active).

Turning to `Clc1ccc(Cn2cc(-c3nc4ccc(Br)nc4n3Cc3ccc(Cl)cc3)c3cccnc32)cc1`, the growth is 65.4% (inactive).

Take `COC(=O)[C@]12CC[C@@H](C)[C@H](C)[C@@H]1C1=CC[C@@H]3[C@@]4(C)C[C@@H](OC(C)=O)[C@H](O)[C@@](C)(COC(C)=O)[C@@H]4[C@H](O)C[C@@]3(C)[C@]1(C)CC2`: the growth is -67.4% (active).
